The values below come from PubChem BioAssay (EPA / NIEHS).

Several values for one entry are separate records, joined by “and”; a condition that tells them apart may be missing. Equal entries are not always repeated. Some compounds were tested as several samples or in several runs, with calls that do not always agree. Activity calls are given as the source filed them. Rule for the calls: active = hit-call score of the fitted dose curve at least 0.9, where 1 is the maximum; inactive = score below 0.9.

Conditions in all cases: mRNA level, 48 h; actives raise or lower the signal
Read-out in test [1]: Heat shock 70 kDa protein 1 (HSPA1A), gene 3303
Kind of test: LTEA_HepaRG_HSPA1A: Life Technologies and Expression Analysis (LTEA) Assay for Heat shock 70 kDa protein 1 (HSPA1A) using HepaRG (AID 2283502). The essentials: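 HSPA1A induction in human HepaRG liver cells is measured after 48 h of chemical treatment (100 uM maximum, 0.5% DMSO vehicle). Expression comes from qRT-PCR normalized to endogenous controls.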

Read-out in test [2]: Hypoxia-inducible factor 1-alpha (Homo sapiens) (UniProt Q16665)
Description: LTEA_HepaRG_HIF1A: Life Technologies and Expression Analysis (LTEA) Assay for Hypoxia-inducible factor 1 (HIF1A) Trancription factor using HepaRG (AID 2283503).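 Note: HIF1A transcript by TaqMan qRT-PCR normalized to ACTB GAPDH and POLR2A.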 The procedure, abridged: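 HepaRG, 48 h exposure, 8-pt half-log series from 100 uM, 0.5% DMSO vehicle, duplicates. Readout: HIF1A transcript by qRT-PCR (Fluidigm array), housekeeping-normalised. Bidirectional curve fit vs DMSO baseline.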

Read-out in test [3]: 3-Hydroxy-3-Methylglutaryl-CoA Synthase 2 (HMGCS2), HMGCS2 (gene 3158)
Kind of test: LTEA_HepaRG_HMGCS2: Life Technologies and Expression Analysis (LTEA) Assay for 3-Hydroxy-3-Methylglutaryl-CoA Synthase 2 (HMGCS2) using HepaRG (AID 2283504). The procedure, abridged:
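This steatosis marker was read as HMGCS2 mRNA change in HepaRG cells treated 48 h with up to 100 uM chemical. Normalisation used housekeeping genes; activity in either direction was fitted relative to 0.5% DMSO vehicle.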

Read-out in test [4]: HGF (gene 3082)
Description: LTEA_HepaRG_HGF: Life Technologies and Expression Analysis (LTEA) Assay for Hepatocyte Growth Facto (HGF) using HepaRG (AID 2283505). The procedure, abridged:
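Using HepaRG monolayers kept in 0.5% DMSO, chemicals were tested in duplicate over eight half-log concentrations from 100 uM for 48 h. Endpoint: HGF mRNA change relative to DMSO, normalized to ACTB/GAPDH/POLR2A.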

Read-out in test [5]: Insulin Like Growth Factor 1 (IGF1), IGF1 (gene 3479)
Description: LTEA_HepaRG_IGF1: Life Technologies and Expression Analysis (LTEA) Assay for Insulin Like Growth Factor 1 (IGF1) using HepaRG (AID 2283506). The essentials: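 Using human HepaRG liver cells, IGF1 transcript induction or suppression is measured 48 h after dosing across eight concentrations capped at 100 uM. Values derive from bidirectional concentration-response fitting with DMSO as baseline.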

Read-out in test [6]: Intercellular Adhesion Molecule 1 (ICAM1), ICAM1 (gene 3383)
Description: LTEA_HepaRG_ICAM1: Life Technologies and Expression Analysis (LTEA) Assay for Intercellular Adhesion Molecule 1 (ICAM1) using HepaRG (AID 2283507). The essentials:
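Using the human liver line HepaRG, compounds are tested in duplicate over 48 h at concentrations up to 100 uM. Expression is determined by TaqMan qRT-PCR, normalized to endogenous controls, and analysed relative to 0.5% DMSO vehicle.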

Read-out in test [7]: Insulin-like growth factor-binding protein 1 (IGFBP1), IGFBP1 (gene 3484)
Description: LTEA_HepaRG_IGFBP1: Life Technologies and Expression Analysis (LTEA) Assay for Insulin-like growth factor-binding protein 1 (IGFBP1) using HepaRG (AID 2283508). The procedure, abridged: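 HepaRG, 48 h, 8 conc. (max 100 uM, half-log), duplicates, 0.5% DMSO. Readout: TaqMan qRT-PCR, ACTB/GAPDH/POLR2A normalisation. Fit: bidirectional vs DMSO.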

Read-out in test [8]: Interleukin 6 (IL6), IL6 (gene 3569)
Kind of test: LTEA_HepaRG_IL6: Life Technologies and Expression Analysis (LTEA) Assay for Interleukin 6 (IL6) using HepaRG (AID 2283509). The procedure, abridged:
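HepaRG, ~100,000 cells/well, 48 h pre-culture; serum-free induction medium; cmpd 8-pt half-log from 100 uM, 0.5% DMSO, duplicate, 48 h. Lysis in RLT, TaqMan qRT-PCR; gain or loss vs DMSO.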

Read-out in test [9]: Interleukin 6 Receptor (IL6R), IL6R (gene 3570)
Kind of test: LTEA_HepaRG_IL6R: Life Technologies and Expression Analysis (LTEA) Assay for Interleukin 6 Receptor (IL6R) using HepaRG (AID 2283510). The essentials:
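Concentration-response in human liver HepaRG cells: eight concentrations from 100 uM downward by half-logs, 48 h exposure, 0.5% DMSO vehicle. IL6R mRNA change measured by qRT-PCR and fitted in both directions relative to vehicle.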

Read-out in test [10]: Potassium channel subfamily K member 1 (KCNK1), KCNK1 (gene 3775)
Kind of test: LTEA_HepaRG_KCNK1: Life Technologies and Expression Analysis (LTEA) Assay for Potassium channel subfamily K member 1 (KCNK1) using HepaRG (AID 2283511). The essentials:
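Gain or loss of KCNK1 mRNA is the read-out, quantified by qRT-PCR against three housekeeping genes after 48 h chemical treatment of human HepaRG liver cells. Concentrations ran from 100 uM downward in half-log steps, vehicle 0.5% DMSO.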

Read-out in test [11]: Keratin 19 (KRT19), KRT19 (gene 3880)
Kind of test: LTEA_HepaRG_KRT19: Life Technologies and Expression Analysis (LTEA) Assay for Keratin 19 (KRT19) using HepaRG (AID 2283512). The procedure, abridged:
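Readout is qRT-PCR of KRT19 mRNA, normalized to ACTB, GAPDH and POLR2A, from HepaRG cells treated 48 h with eight-point half-log dilutions topping at 100 uM. Activity in either direction is scored relative to 0.5% DMSO vehicle.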

Read-out in test [12]: JUN Transcription Factor, JUN (gene 3725)
Kind of test: LTEA_HepaRG_JUN: Life Technologies and Expression Analysis (LTEA) Assay for JUN Transcription Factor using HepaRG (AID 2283513). The procedure, abridged: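 Human HepaRG liver cells receive test chemicals in 0.5% DMSO for 48 h across an eight-point range topping at 100 uM. Expression changes in JUN are scored in both directions against the DMSO vehicle.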

Read-out in test [13]: Lipase C (LIPC), LIPC (gene 3990)
Kind of test: LTEA_HepaRG_LIPC: Life Technologies and Expression Analysis (LTEA) Assay for Lipase C (LIPC) using HepaRG (AID 2283514). The procedure, abridged: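 Read-out is LIPC transcript level by TaqMan qRT-PCR, normalized to three housekeeping genes, after 48 h chemical treatment of human HepaRG liver cells. Curves span eight concentrations topping at 100 uM; activity in either direction scored relative to 0.5% DMSO.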

Read-out in test [14]: Lipoprotein lipase (LPL), LPL (gene 4023)
Description: LTEA_HepaRG_LPL: Life Technologies and Expression Analysis (LTEA) Assay for Lipoprotein lipase (LPL) using HepaRG (AID 2283515). The essentials: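 Read-out is LPL transcript level by qRT-PCR, normalized to three housekeeping genes and fitted bidirectionally against the DMSO control. Human HepaRG cells received chemicals for 48 h at up to 100 uM.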

Read-out in test [15]: MicroRNA 122 (MIR122), gene 406906
Description: LTEA_HepaRG_MIR122: Life Technologies and Expression Analysis (LTEA) Assay for MicroRNA 122 (MIR122) using HepaRG (AID 2283516). Note: the transcript read is the microRNA miR-122. The essentials: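 HepaRG, 48 h exposure, 8-pt half-log from 100 uM, 0.5% DMSO; TaqMan qRT-PCR; bidirectional fit vs DMSO.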

Read-out in test [16]: matrix metalloproteinase-10 (MMP10), MMP10 (gene 4319)
Kind of test: LTEA_HepaRG_MMP10: Life Technologies and Expression Analysis (LTEA) Assay for matrix metalloproteinase-10 (MMP10) using HepaRG (AID 2283517). The essentials: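 Gain or loss of MMP10 mRNA is fitted relative to the 0.5% DMSO vehicle. The human hepatic line HepaRG receives a 48-hour serum-free exposure, in duplicate, with a maximum concentration of 100 uM.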

Read-out in test [17]: MYC, MYC (gene 4609)
Kind of test: LTEA_HepaRG_MYC: Life Technologies and Expression Analysis (LTEA) Assay for MYC using HepaRG (AID 2283518). The procedure, abridged: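 Expression changes were scored by TaqMan qRT-PCR with ACTB, GAPDH and POLR2A normalization. Cultures in serum-free induction medium received duplicate 8-point concentration series, highest 100 uM, for 48 h; DMSO (0.5%) served as baseline.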

Read-out in test [18]: matrix metalloproteinase-3 (MMP3), MMP3 (gene 4314)
Description: LTEA_HepaRG_MMP3: Life Technologies and Expression Analysis (LTEA) Assay for matrix metalloproteinase-3 (MMP3) using HepaRG (AID 2283519). The procedure, abridged: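 HepaRG, human; 48 h dosing, 8 conc. (max 100 uM, half-log), duplicate, 0.5% DMSO. Readout: MMP3 transcript by Fluidigm TaqMan qRT-PCR, ACTB/GAPDH/POLR2A-normalised. Gain or loss fitted vs DMSO.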

Read-out in test [19]: Paternally Expressed 10 (PEG10), PEG10 (gene 23089)
Description: LTEA_HepaRG_PEG10: Life Technologies and Expression Analysis (LTEA) Assay for Paternally Expressed 10 (PEG10) using HepaRG (AID 2283520).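 For AC50: differentiated HepaRG human liver cells in serum-free induction medium with 0.5% DMSO; PEG10 transcript by qRT-PCR normalised to ACTB GAPDH and POLR2A.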 The essentials:
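Chemicals tested on HepaRG cells for 48 h, highest concentration 100 uM. PEG10 expression assessed by qRT-PCR relative to DMSO control.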

Chain of Hypoxia-inducible factor 1-alpha (Homo sapiens) (Q16665 whole entry, looked up): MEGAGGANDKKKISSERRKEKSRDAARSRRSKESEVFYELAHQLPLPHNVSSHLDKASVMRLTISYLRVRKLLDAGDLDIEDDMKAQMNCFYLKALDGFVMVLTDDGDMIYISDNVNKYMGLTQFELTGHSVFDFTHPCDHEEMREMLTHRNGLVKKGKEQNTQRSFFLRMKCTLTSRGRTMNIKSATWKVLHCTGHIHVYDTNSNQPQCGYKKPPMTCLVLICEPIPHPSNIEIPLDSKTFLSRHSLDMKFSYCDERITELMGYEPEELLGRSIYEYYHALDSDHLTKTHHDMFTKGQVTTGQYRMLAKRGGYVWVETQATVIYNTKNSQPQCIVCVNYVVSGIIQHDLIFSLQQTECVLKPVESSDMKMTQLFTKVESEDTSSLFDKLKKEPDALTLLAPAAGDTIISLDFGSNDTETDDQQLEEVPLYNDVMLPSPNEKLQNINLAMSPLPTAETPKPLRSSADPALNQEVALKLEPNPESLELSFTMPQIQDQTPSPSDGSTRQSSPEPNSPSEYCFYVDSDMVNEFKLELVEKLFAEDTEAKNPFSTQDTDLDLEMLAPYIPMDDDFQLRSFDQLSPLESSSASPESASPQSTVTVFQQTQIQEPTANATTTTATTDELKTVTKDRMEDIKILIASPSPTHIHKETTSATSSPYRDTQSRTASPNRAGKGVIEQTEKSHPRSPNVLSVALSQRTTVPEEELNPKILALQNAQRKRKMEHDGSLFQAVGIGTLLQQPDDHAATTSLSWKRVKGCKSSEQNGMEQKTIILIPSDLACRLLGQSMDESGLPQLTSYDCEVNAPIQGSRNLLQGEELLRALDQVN

Consider `C=CCC1=C(C)C(OC(=O)C2C(C=C(C)C)C2(C)C)CC1=O` (stereo not given), for which the outcome in test [1], in [2], in test [4], in test [6], in [7] and in test [8] was inactive. The call in [9], in test [10], in test [12], in test [13], in test [14] and in test [15] was inactive. For the same compound, the outcome in test [16], in test [17] and in [18] was inactive. For the same compound, the AC50 was 82.1 µM (active) and 80.4 µM (active) and 87.9 µM (active) in test [3]; 79.6 µM (active) and 72 µM (active) and 50 µM (active) in test [5]; 50 µM (active) and 74.3 µM (active) in [8]; 50 µM (active) and 88.1 µM (active) and 40.4 µM (active) in test [11]; 84 µM (active) in [13]; 90.8 µM (active) and 22.5 µM (active) in [15]. In addition, the AC50 in [19] was 68.4 µM (active) and 79.7 µM (active) and 28.2 µM (active).

With `COc1nc(NC(C)C)nc(NC(C)C)n1`, the call in [1], in [2], in test [3], in test [4], in [6] and in [7] was inactive. The result in test [8], in [9], in [10], in test [12], in test [13] and in [14] was inactive. Further, the outcome in test [15], in test [16], in [17], in test [18] and in test [19] was inactive. The AC50 in [5] is 66.2 µM (active); in test [11], 39.4 µM (active).

Take `CCON=C(CC)C1=C(O)CC(c2c(C)cc(C)cc2C)CC1=O` (stereo not given): the compound was classed as inactive in test [1], in test [2], in [3], in test [4], in test [5] and in [6]. Besides, the result in test [7], in test [8], in test [9], in test [10], in [11] and in test [12] was inactive. Also, the result in test [13], in test [14], in [15], in test [16], in [17] and in test [18] was inactive. Moreover, the result in test [19] was inactive.
